Measurements as given in PubChem BioAssay (Tox21).
Several values for one entry are separate records, joined by “and”; a condition that tells them apart may be missing. Equal values may be shown once. Records with an inconclusive call do not appear. Some structures have more than one record in an assay (separate samples or runs), and their calls can disagree. Activity calls are given as the source filed them. Unless noted, calls follow the shape of the dose curve; as a rule, active = well fitted curve in the direction sought with a large enough effect in the repeat runs; inconclusive = weak or mixed curves; inactive = no such curve, though single readings can be large; an effect the other way counts as inactive or inconclusive.

How the values were obtained:
[1] = qHTS assay to identify small molecule agonists of the peroxisome proliferator-activated receptor delta (PPARd) signaling pathway - cell viability counter screen (AID 743211); also: nearly all actives have a fitted effect of over 55% in size; also: potency is read from the fitted curve at half-maximal effect
Summary of the method: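 Tox21 library compounds, delivered in DMSO, were incubated 17 h with PPARd-bla HEK293H cells; cytotoxicity was taken from CellTiter-Glo luminescence read 30 min after reagent addition.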

[2] = target: Peroxisome proliferator-activated receptor delta (Homo sapiens) (UniProt Q03181); assay: qHTS assay to identify small molecule agonists of the peroxisome proliferator-activated receptor delta (PPARd) signaling pathway (AID 743212; calls by dose curve; also: potency is read from the fitted curve at half-maximal effect)
Summary of the method: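 Tox21 library screened in GeneBLAzer PPARd UAS-bla HEK293H cells. After compound treatment at 37 C, a FRET-based beta-lactamase substrate was applied for 2 h and fluorescence recorded.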

[3] = qHTS assay to identify small molecule antagonists of the peroxisome proliferator-activated receptor delta (PPARd) signaling pathway - cell viability counter screen (AID 743213); also: nearly all actives have a fitted effect of over 50% in size; also: potency is read from the fitted curve at half-maximal effect
Summary of the method: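 CellTiter-Glo was added to PPARd-bla HEK293H wells following 17 h compound treatment in the presence of 300 nM L165041. Luminescence was recorded after 30 min at room temperature.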

[4] = target: Peroxisome proliferator-activated receptor delta (Homo sapiens) (UniProt Q03181); assay: qHTS assay to identify small molecule antagonists of the peroxisome proliferator-activated receptor delta (PPARd) signaling pathway (AID 743215; active = well fitted inhibition curve with a large enough effect in the signal ratio in the repeat runs, not every such curve was filed as active; the % refers to the signal ratio;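 also: cells stimulated with agonist L165041 at 300 nM final during compound exposure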; also: potency is read from the fitted curve at half-maximal effect)
Summary of the method: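 Agonist L165041 (300 nM final) added with compound to PPARd-bla HEK293H UAS-bla reporter cells; 17 h incubation at 37 C. Read-out: LiveBLAzer FRET substrate, 2 h at room temperature, fluorescence intensity.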

[5] = target: Bile acid receptor (Homo sapiens) (UniProt Q96RI1); assay: qHTS assay to identify small molecule antagonists of the farnesoid-X-receptor (FXR) signaling pathway (AID 743217; active = well fitted inhibition curve with a large enough effect in the signal ratio in the repeat runs, not every such curve was filed as active; the % refers to the signal ratio)
Summary of the method: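 Antagonist mode: chenodeoxycholic acid at 50 uM final stimulates a UAS-driven beta-lactamase reporter in HEK 293T FXR-bla cells during 16 h, 37C compound exposure. Read-out is FRET substrate fluorescence after 2 h at room temperature.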

[6] = target: Bile acid receptor (Homo sapiens) (UniProt Q96RI1); assay: qHTS assay to identify small molecule agonists of the farnesoid-X-receptor (FXR) signaling pathway (AID 743220; active = well fitted activation curve with a large enough effect in the signal ratio in the repeat runs, not every such curve was filed as active; the % refers to the signal ratio)
Summary of the method: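 FXR-UAS-bla HEK 293T cells carrying a UAS-driven beta-lactamase reporter were plated for 5 h at 37C/5% CO2, then exposed to DMSO-dissolved Tox21 10K compounds for 16 h at 37C. A LiveBLAzer B/G FRET substrate was loaded for 2 h at room temperature before fluorescence reading.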

[7] = qHTS assay to identify small molecule antagonists of the farnesoid-X-receptor (FXR) signaling pathway - cell viability counter screen (AID 743221; active = well fitted cell-killing curve with a large enough effect in the repeat runs, not every such curve was filed as active; also: nearly all actives have a fitted effect of over 50% in size)
Summary of the method: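 Cytotoxicity is taken from ATP luminescence (CellTiter-Glo, 30 min, room temperature) in FXR-bla HEK 293T cells previously incubated 16 h at 37 C with compound and chenodeoxycholic acid at 50 uM final.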

[8] = target: Vitamin D3 receptor (Homo sapiens) (UniProt P11473); assay: qHTS assay to identify small molecule agonists of the vitamin D receptor (VDR) signaling pathway (AID 743222; calls by dose curve)
Summary of the method: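 Agonist mode, beta-lactamase reporter: fluorescence from LiveBLAzer B/G FRET substrate (2 h, room temperature) read after 16 h compound treatment at 37 C of VDR-bla cells, which were pre-incubated 4 h after seeding.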

[9] = target: Vitamin D3 receptor (Homo sapiens) (UniProt P11473); assay: qHTS assay to identify small molecule antagonists of the vitamin D receptor (VDR) signaling pathway (AID 743223; active = well fitted inhibition curve with a large enough effect in the signal ratio in the repeat runs, not every such curve was filed as active; the % refers to the signal ratio)
Summary of the method: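 Quantitative HTS in VDR-bla reporter cells stimulated with 1alpha,25-dihydroxyvitamin D3, 3 nM final. Compound exposure 16 h, 37C, 5% CO2. Read-out: beta-lactamase FRET substrate fluorescence, 2 h RT.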

[10] = qHTS assay to identify small molecule antagonists of the vitamin D receptor (VDR) signaling pathway - cell viability counter screen (AID 743225); also: nearly all actives have a fitted effect of over 50% in size; also: potency is read from the fitted curve at half-maximal effect
Summary of the method: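 Same-well multiplex: following 16 h treatment of HEK 293T cells carrying a UAS-driven beta-lactamase reporter with compound and agonist (3 nM final), and a 2 h FRET substrate step, CellTiter-Glo was added and luminescence read after 30 min.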

[11] = qHTS assay to identify small molecule agonists of the NFkB signaling pathway (AID 1159509; active = well fitted curve in the direction sought with a large enough effect in the signal ratio in the repeat runs, not every such curve was filed as active; the % refers to the signal ratio; also: series mostly up to about 61 µM)
Summary of the method: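 Pathway activation was measured in ME-180 cells stably expressing beta-lactamase under NF-kB response element control. Substrate cleavage was read as the 460/530 nm emission shift after 5 hr compound incubation.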

[12] = qHTS assay to identify small molecule agonists of the NFkB signaling pathway - cell viability counter screen (AID 1159515; calls by dose curve; also: series mostly up to about 61 µM; nearly all actives have a fitted effect of over 55% in size)
Summary of the method: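 Read by CellTiter-Glo luminescence (30 min, room temperature) in the wells also used for the beta-lactamase FRET read. ME-180 NFkB-bla cells at 2,000 per well were plated overnight, then exposed to compound for 5 hr at 37 C.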

[13] = qHTS assay to identify small molecule agonists of the endoplasmic reticulum stress response signaling pathway (AID 1159516; active = well fitted activation curve with a large enough effect in the signal ratio in the repeat runs, not every such curve was filed as active; the % refers to the signal ratio)
Summary of the method: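 Ratiometric FRET readout (405 nm excitation; 460 and 530 nm emission) of a beta-lactamase gene driven by the ER stress response element, after 2 hr substrate loading. HeLa ESRE-bla cells were seeded overnight and treated with compounds for only 5 hr at 37 C.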

[14] = qHTS assay to identify small molecule agonists of the endoplasmic reticulum stress response signaling pathway - cell viability counter screen (AID 1159517; calls by dose curve; also: nearly all actives have a fitted effect of over 50% in size; also: potency is read from the fitted curve at half-maximal effect)
Summary of the method: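 In parallel with the ESRE reporter read, cytotoxicity was scored by CellTiter-Glo luminescence (30 min, room temperature) on HeLa ESRE-bla cells dosed for 5 hr.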

[15] = qHTS assay to identify small molecule antagonists of the retinoid-related orphan receptor gamma (ROR-gamma) signaling pathway - cell viability counter screen (AID 1159520); also: nearly all actives have a fitted effect of over 50% in size
Summary of the method: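 Tet-on ROR gamma CHO cells were given compounds for 2 hr, then doxycycline hyclate at 1 uM final, and incubated 16 hr at 37 C. Viability was measured as ATP content by CellTiter-Glo luminescence.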

[16] = target: Nuclear receptor ROR-gamma (Homo sapiens) (UniProt P51449); assay: qHTS assay to identify small molecule antagonists of the retinoid-related orphan receptor gamma (ROR-gamma) signaling pathway (AID 1159521; also: nearly all actives have a fitted effect of over 50% in size; also: potency is read from the fitted curve at half-maximal effect)
Summary of the method: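 Inducible-expression reporter assay: doxycycline (1 uM final) switched on RORγ in CHO cells bearing a ROR response element-luciferase construct, with test compounds present from 2 h beforehand. Decreased luminescence after 16 h defined antagonist activity.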

[17] = qHTS assay to identify small molecule agonists of the AP-1 signaling pathway (AID 1159526; calls by dose curve)
[18] = qHTS assay to identify small molecule agonists of the farnesoid-X-receptor (FXR) signaling pathway - cell viability counter screen (AID 743218); also: nearly all actives have a fitted effect of over 45% in size; also: potency is read from the fitted curve at half-maximal effect
Summary of the method: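 Viability counter screen in the same wells: CellTiter-Glo luminescence, 30 min room-temperature incubation, measured after the beta-lactamase read. Cells were GeneBLAzer FXR-UAS-bla HEK 293T, compound-treated 16 h at 37C.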

[19] = qHTS assay to identify small molecule agonists of the vitamin D receptor (VDR) signaling pathway - cell viability counter screen (AID 743224); also: nearly all actives have a fitted effect of over 50% in size; also: potency is read from the fitted curve at half-maximal effect
Summary of the method: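 Counter screen run in the same wells as the VDR-bla reporter assay: CellTiter-Glo luminescence, 30 min at room temperature, after 16 h compound treatment at 37C of cells pre-plated for 4 h.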

[20] = qHTS assay to identify small molecule agonists of the AP-1 signaling pathway - cell viability counter screen (AID 1159525; calls by dose curve; also: nearly all actives have a fitted effect of over 55% in size)
Summary of the method: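 Same-well cytotoxicity counter screen of the Tox21 10K library in ME-180 cells. The readout is ATP-dependent luminescence after 5 h compound treatment. Data are normalised to DMSO and tetra n-octyl ammonium bromide controls.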

Measured: Potency

Sequence of Bile acid receptor (Homo sapiens) (Q96RI1 whole entry, looked up): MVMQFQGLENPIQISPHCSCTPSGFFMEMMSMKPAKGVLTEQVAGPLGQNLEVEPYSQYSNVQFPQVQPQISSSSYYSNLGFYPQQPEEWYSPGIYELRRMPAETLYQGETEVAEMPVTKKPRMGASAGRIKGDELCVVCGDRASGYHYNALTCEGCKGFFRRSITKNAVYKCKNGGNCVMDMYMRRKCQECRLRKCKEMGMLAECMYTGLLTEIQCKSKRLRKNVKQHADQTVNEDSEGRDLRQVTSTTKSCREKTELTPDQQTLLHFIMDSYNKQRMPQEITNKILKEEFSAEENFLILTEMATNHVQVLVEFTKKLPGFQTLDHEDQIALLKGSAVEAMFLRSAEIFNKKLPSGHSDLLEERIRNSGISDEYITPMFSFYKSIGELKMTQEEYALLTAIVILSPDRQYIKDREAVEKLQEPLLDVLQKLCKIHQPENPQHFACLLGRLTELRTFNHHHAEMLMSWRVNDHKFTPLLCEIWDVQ
Sequence of Vitamin D3 receptor (Homo sapiens) (P11473 whole entry, looked up): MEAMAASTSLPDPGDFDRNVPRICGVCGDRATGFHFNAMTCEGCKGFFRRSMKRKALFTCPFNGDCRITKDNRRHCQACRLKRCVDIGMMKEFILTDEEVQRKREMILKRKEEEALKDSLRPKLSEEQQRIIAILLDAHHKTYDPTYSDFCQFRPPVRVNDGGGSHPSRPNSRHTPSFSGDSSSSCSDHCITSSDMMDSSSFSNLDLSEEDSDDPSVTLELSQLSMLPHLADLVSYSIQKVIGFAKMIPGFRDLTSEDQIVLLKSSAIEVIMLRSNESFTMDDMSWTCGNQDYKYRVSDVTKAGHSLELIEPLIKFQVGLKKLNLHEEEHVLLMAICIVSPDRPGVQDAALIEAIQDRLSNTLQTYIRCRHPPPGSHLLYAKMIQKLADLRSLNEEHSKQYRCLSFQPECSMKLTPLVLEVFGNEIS
Sequence of Peroxisome proliferator-activated receptor delta (Homo sapiens) (Q03181 whole entry, looked up): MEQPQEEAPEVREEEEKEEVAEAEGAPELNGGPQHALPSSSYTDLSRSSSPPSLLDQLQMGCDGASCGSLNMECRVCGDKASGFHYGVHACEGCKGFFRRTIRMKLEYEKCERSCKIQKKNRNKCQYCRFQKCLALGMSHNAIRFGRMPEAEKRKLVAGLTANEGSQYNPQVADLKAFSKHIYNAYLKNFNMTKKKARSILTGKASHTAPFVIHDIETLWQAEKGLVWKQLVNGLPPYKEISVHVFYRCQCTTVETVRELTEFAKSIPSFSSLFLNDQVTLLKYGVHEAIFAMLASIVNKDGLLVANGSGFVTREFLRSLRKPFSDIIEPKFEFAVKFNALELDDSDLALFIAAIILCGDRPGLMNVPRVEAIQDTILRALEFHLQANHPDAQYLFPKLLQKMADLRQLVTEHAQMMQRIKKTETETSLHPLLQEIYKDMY

CC(C)(OOC(C)(C)c1ccccc1)c1ccccc1
not listed: [18] | [19] | [20]
inactive: all other assays above

COP(=O)(OC)OC
not listed: [20]
inactive: all other assays above

NNC(N)=S
active: [4] 43.6 µM | [19] 32.1 µM
8.07 µM (active) and inactive: [3]
not listed: [1] | [17]
inactive: all other assays above

C=CCc1ccc(OC)cc1
not listed: [4] | [5] | [6] | [8] | [9]
inactive: all other assays above

Cc1c(COC(=O)[C@@H]2[C@H](/C=C(\Cl)C(F)(F)F)C2(C)C)cccc1-c1ccccc1
23.8 µM (active) and inactive: [16]
not listed: [4] | [5]
inactive: all other assays above

Oc1cc(Cl)c(Cl)cc1Cl
active: [16] 48.2 µM
not listed: [2] | [4] | [5] | [6] | [8] | [9]
inactive: all other assays above

Oc1ccc(-c2ccccc2)cc1
not listed: [20]
inactive: all other assays above

Cc1ccccc1[N+](=O)[O-]
not listed: [4] | [5] | [6]
inactive: all other assays above

NC(=S)Nc1ccccc1
31.1 µM (active) and inactive: [16]
not listed: [20]
inactive: all other assays above

CCCCCCOC(=O)c1ccccc1C(=O)OCCCCCC
not listed: [1] | [5] | [6] | [8] | [9]
inactive: all other assays above

Oc1cc(Cl)ccc1Cl
not listed: [5] | [6]
inactive: all other assays above

CCOc1cc(C=O)ccc1O
not listed: [1] | [5] | [6]
inactive: all other assays above

NNC(=S)NN
active: [16] 56 µM
not listed: [1] | [5] | [6] | [17]
inactive: all other assays above

CN(C)c1ccc(C(=O)c2ccc(N(C)C)cc2)cc1
not listed: [1] | [2] | [4] | [5] | [9]
inactive: all other assays above

COP(=S)(OC)Oc1ccc([N+](=O)[O-])cc1
not listed: [9] | [18]
inactive: all other assays above

c1ccc(N=Nc2ccccc2)cc1
not listed: [2] | [4] | [5] | [6]
inactive: all other assays above

CC(C)C(=O)OCC(C)(C)C(OC(=O)C(C)C)C(C)C (stereo unspecified)
not listed: [5] | [6] | [20]
inactive: all other assays above

C=C(C)C(=O)OCC1CO1 (stereo unspecified)
inactive: all assays above

CCCCOCCOP(=O)(OCCOCCCC)OCCOCCCC
not listed: [1] | [5] | [6] | [10]
inactive: all other assays above

C#C[C@]1(O)CC[C@H]2[C@@H]3CCC4=CC(=O)CC[C@]4(C)[C@H]3CC[C@@]21C
not listed: [1] | [8] | [9]
inactive: all other assays above

CC(C)c1ccc(CO)cc1
not listed: [1] | [4]
inactive: all other assays above

CCC(=O)O[C@H]1CC[C@H]2[C@@H]3CCC4=CC(=O)CC[C@]4(C)[C@H]3CC[C@]12C
49 µM (active) and inactive: [1]
48.6 µM (active) and inactive: [16]
54.9 µM (active) and inactive: [18]
43.6 µM (active) and inactive: [10]
active: [14] 54.9 µM and 21.3 µM
12.3 µM (active) and inactive: [19]
not listed: [5] | [6] | [8] | [9]
inactive: all other assays above

O=C(O)C(F)(F)C(F)(F)C(F)(F)C(F)(F)C(F)(F)C(F)(F)C(F)(F)F
active: [2] 19.4 µM
not listed: [4] | [5] | [6] | [10]
inactive: all other assays above

C[C@]12CCC(=O)C(O)=C1CC[C@@H]1[C@@H]2CC[C@]2(C)C(=O)CC[C@@H]12
27.3 µM (active) and inactive: [16]
not listed: [1] | [2] | [4] | [5] | [6]
inactive: all other assays above

O=P(O)(O)CCCl
inactive: all assays above

C=CCN(CC=C)C(=O)C(Cl)Cl
not listed: [5] | [6]
inactive: all other assays above

Cc1cc(C)cc(C)c1
not listed: [2] | [4] | [5] | [6]
inactive: all other assays above

OCC(O)CO
not listed: [20]
inactive: all other assays above

CC1(C)C(C=C(Cl)Cl)C1C(=O)OC(C#N)c1cccc(Oc2ccccc2)c1 (stereo unspecified)
not listed: [2] | [4] | [5] | [6]
inactive: all other assays above

O=C(O)CC[N+](=O)[O-]
not listed: [1] | [5] | [6] | [8]
inactive: all other assays above
